Source: PubChem BioAssay (Tox21)
Results filed as inconclusive are left out. Activity calls are given as the source filed them. Unless noted, the call rests on the fitted dose curve; in most records, active means well fitted curve in the direction sought with a large enough effect in the repeat runs; inconclusive means weak or mixed curves; inactive means no such curve, though single readings can be large; an effect the other way counts as inactive or inconclusive.

What was measured:
[1] = qHTS assay to identify aromatase inhibitors - cell viability counter screen (AID 743084);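 further: cells stimulated with testosterone during compound exposure; nearly all actives have a fitted effect of over 55% in size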
[2] = biological target: Aryl hydrocarbon receptor (Homo sapiens) (UniProt P35869); test: qHTS assay to identify small molecule that activate the aryl hydrocarbon receptor (AhR) signaling pathway (AID 743085);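 further: HG2L7.5c1 human HepG2 liver cells with stably integrated DRE-driven firefly reporter; series mostly up to about 70 µM; nearly all actives have a fitted effect of over 15% in size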
How it was run: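 Reporter assay in engineered HepG2 line HG2L7.5c1, whose plasmid carries twenty dioxin responsive elements upstream of firefly luciferase. Treatment lasted 24 h at 37C; ONE-Glo luminescence gauged induction.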

[3] = qHTS assay to identify small molecule that activate the aryl hydrocarbon receptor (AhR) signaling pathway - cell viability counter screen (AID 743086);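 further: HepG2 liver cells carrying the AhR DRE luciferase reporter; series mostly up to about 70 µM; nearly all actives have a fitted effect of over 45% in size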
How it was run: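 HepG2-AhR-luc (HG2L7.5c1) cells, 4000/well, were preincubated 5 h at 37C, exposed to compound in qHTS format for 24 hr at 37C, then given CellTiter-Fluor for 30 min; viability was read as fluorescence in the reporter wells.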

[4] = biological target: Peroxisome proliferator-activated receptor gamma (Homo sapiens) (UniProt P37231); test: qHTS assay to identify small molecule agonists of the peroxisome proliferator-activated receptor gamma (PPARg) signaling pathway (AID 743094; active means well fitted activation curve with a large enough effect in the signal ratio in the repeat runs, not every such curve was filed as active; the % refers to the signal ratio)
How it was run: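 Cells from the PPARg UAS-bla HEK293H line are plated and incubated 5 h at 37C. Compounds in DMSO are pinned in and left 17 h at 37C. LiveBLAzer B/G substrate is then added for 1 h at room temperature before fluorescence is measured.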

[5] = biological target: Peroxisome proliferator-activated receptor gamma (Homo sapiens) (UniProt P37231); test: qHTS assay to identify small molecule antagonists of the peroxisome proliferator-activated receptor gamma (PPARg) signaling pathway (AID 743191; calls by dose curve; further: series mostly up to about 63 µM; nearly all actives have a fitted effect of over 30% in size)
How it was run: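 GeneBLAzer PPARg UAS-bla HEK293H cells carrying a UAS-driven beta-lactamase reporter were plated at 3000 cells/well, preincubated 5 h at 37C, then given compound for 17 h at 37C; LiveBLAzer B/G FRET substrate was read after 1 h at room temperature.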

[6] = qHTS assay for small molecule agonists of the antioxidant response element (ARE) signaling pathway - cell viability counter screen (AID 743203; calls by dose curve; further: nearly all actives have a fitted effect of over 55% in size)
How it was run: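 Cytotoxicity was tested in parallel with the ARE reporter screen. ARE-bla HepG2 cells were exposed to compounds for 16 hrs, and viability was taken from CellTiter-Glo luminescence.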

[7] = qHTS assay for small molecule activators of the heat shock response signaling pathway - cell viability counter screen (AID 743209); further: nearly all actives have a fitted effect of over 50% in size
How it was run: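 Cytotoxicity counter screen run in parallel with the HSE beta-lactamase reporter, using the same wells. HeLa HSE-bla cells received compound for 5 h at 37 C; ATP-based CellTiter-Glo luminescence was measured after 30 min at room temperature.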

[8] = qHTS assay for small molecule activators of the heat shock response signaling pathway (AID 743210; active means well fitted activation curve with a large enough effect in the signal ratio in the repeat runs, with a control signal flat, not every such curve was filed as active; the % refers to the signal ratio; further: series mostly up to about 63 µM)
How it was run: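 Heat shock element–beta-lactamase HeLa reporter cells; qHTS with compounds for 5 h at 37 C; detection by FRET substrate fluorescence after 2.5 h at RT.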

[9] = qHTS assay to identify small molecule agonists of the peroxisome proliferator-activated receptor delta (PPARd) signaling pathway - cell viability counter screen (AID 743211); further: nearly all actives have a fitted effect of over 55% in size
How it was run: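 Multiplexed format: after the 2 h room-temperature LiveBLAzer B/G FRET step, CellTiter-Glo was added to the same wells. Luminescence after 30 min gave cell viability; compound exposure was 17 h at 37C.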

[10] = biological target: Bile acid receptor (Homo sapiens) (UniProt Q96RI1); test: qHTS assay to identify small molecule agonists of the farnesoid-X-receptor (FXR) signaling pathway (AID 743220; active means well fitted activation curve with a large enough effect in the signal ratio in the repeat runs, not every such curve was filed as active; the % refers to the signal ratio)
How it was run: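 FXR-UAS-bla HEK 293T cells carrying a UAS-driven beta-lactamase reporter were plated for 5 h at 37C/5% CO2, then exposed to DMSO-dissolved Tox21 10K compounds for 16 h at 37C. A LiveBLAzer B/G FRET substrate was loaded for 2 h at room temperature before fluorescence reading.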

[11] = qHTS assay to identify small molecule antagonists of the farnesoid-X-receptor (FXR) signaling pathway - cell viability counter screen (AID 743221; active means well fitted cell-killing curve with a large enough effect in the repeat runs, not every such curve was filed as active; further: nearly all actives have a fitted effect of over 50% in size)
How it was run: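 CellTiter-Glo, 30 min RT, luminescence; same wells as the LiveBLAzer FRET read. Cells: FXR-UAS-bla HEK 293T. Treatment: compound with chenodeoxycholic acid 50 uM final, 16 h at 37 C.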

[12] = qHTS assay for small molecule agonists of the antioxidant response element (ARE) signaling pathway (AID 743202; active means well fitted activation curve with a large enough effect in the signal ratio in the repeat runs, not every such curve was filed as active; the % refers to the signal ratio)
How it was run: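 Following a 16 h, 37 C exposure of reporter HepG2 cells (ARE-driven beta-lactamase, 2,000 cells/well) to compounds, FRET substrate was applied for 2 h at room temperature and fluorescence intensity recorded.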

[13] = qHTS assay to identify small molecule antagonists of the peroxisome proliferator-activated receptor delta (PPARd) signaling pathway - cell viability counter screen (AID 743213); further: nearly all actives have a fitted effect of over 50% in size
How it was run: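 Cytotoxicity counter screen: CellTiter-Glo luminescence read 30 min after addition, in the same wells as the reporter assay. There, PPARd UAS-bla HEK293H cells (3000/well) were treated 17 h at 37 C with compound and 300 nM L165041.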

[14] = qHTS assay to identify small molecule agonists of the farnesoid-X-receptor (FXR) signaling pathway - cell viability counter screen (AID 743218); further: nearly all actives have a fitted effect of over 45% in size
How it was run: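 Cells were seeded, left 5 h at 37 C and 5% CO2, then dosed with compound in DMSO for 16 h. After the beta-lactamase FRET read, CellTiter-Glo was added and luminescence measured 30 min later.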

[15] = biological target: Vitamin D3 receptor (Homo sapiens) (UniProt P11473); test: qHTS assay to identify small molecule agonists of the vitamin D receptor (VDR) signaling pathway (AID 743222; calls by dose curve)
How it was run: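 Cells carrying a VDR-driven beta-lactamase reporter are seeded at 2,000 per well and rested 4 h. Compounds in DMSO are added for 16 h at 37C, and FRET substrate fluorescence is measured after 2 h at room temperature.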

[16] = biological target: Vitamin D3 receptor (Homo sapiens) (UniProt P11473); test: qHTS assay to identify small molecule antagonists of the vitamin D receptor (VDR) signaling pathway (AID 743223; active means well fitted inhibition curve with a large enough effect in the signal ratio in the repeat runs, not every such curve was filed as active; the % refers to the signal ratio)
How it was run: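 After VDR-bla cells are plated and left 4 h at 37C, DMSO-dissolved compounds and 3 nM (final) calcitriol agonist are added. Incubation continues 16 h at 37C; FRET beta-lactamase substrate then develops 2 h at room temperature.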

[17] = qHTS assay to identify small molecule antagonists of the peroxisome proliferator-activated receptor gamma (PPARg) signaling pathway - cell viability counter screen (AID 743194); further: nearly all actives have a fitted effect of over 55% in size
How it was run: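 PPARg-UAS-bla HEK293H cells were plated, rested 5 h at 37 C, then treated with compounds plus rosiglitazone (50 nM final) for 17 h at 37 C; viability was then read by CellTiter-Glo luminescence after 30 min at room temperature.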

[18] = biological target: Peroxisome proliferator-activated receptor delta (Homo sapiens) (UniProt Q03181); test: qHTS assay to identify small molecule agonists of the peroxisome proliferator-activated receptor delta (PPARd) signaling pathway (AID 743212; calls by dose curve)
How it was run: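 Beta-lactamase reporter read by fluorescence (LiveBLAzer B/G FRET, 2 h, room temperature). Test agents, in DMSO, incubated at 37 C with PPARd-bla HEK293H cells.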

[19] = biological target: Peroxisome proliferator-activated receptor delta (Homo sapiens) (UniProt Q03181); test: qHTS assay to identify small molecule antagonists of the peroxisome proliferator-activated receptor delta (PPARd) signaling pathway (AID 743215; active means well fitted inhibition curve with a large enough effect in the signal ratio in the repeat runs, not every such curve was filed as active; the % refers to the signal ratio;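 further: cells stimulated with agonist L165041 at 300 nM final during compound exposure; series mostly up to about 62 µM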)
How it was run: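 Cells: HEK293H with a UAS-driven beta-lactamase reporter responsive to PPARd. Compounds were co-added with L165041 (300 nM, final) and incubated 17 h at 37 C before a 2 h room-temperature FRET substrate step and fluorescence reading.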

[20] = biological target: Bile acid receptor (Homo sapiens) (UniProt Q96RI1); test: qHTS assay to identify small molecule antagonists of the farnesoid-X-receptor (FXR) signaling pathway (AID 743217; active means well fitted inhibition curve with a large enough effect in the signal ratio in the repeat runs, not every such curve was filed as active; the % refers to the signal ratio)
How it was run: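 Cells carrying a UAS-driven beta-lactamase reporter (GeneBLAzer FXR-UAS-bla HEK 293T) were plated and rested 5 h at 37 °C. Compounds in DMSO were added alongside chenodeoxycholic acid agonist at 50 uM final and left 16 h at 37 °C before FRET substrate readout.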
On the % scale 0 is the no-effect control and ±100 the full control effect.

Chain of Aryl hydrocarbon receptor (Homo sapiens) (P35869 whole entry, looked up): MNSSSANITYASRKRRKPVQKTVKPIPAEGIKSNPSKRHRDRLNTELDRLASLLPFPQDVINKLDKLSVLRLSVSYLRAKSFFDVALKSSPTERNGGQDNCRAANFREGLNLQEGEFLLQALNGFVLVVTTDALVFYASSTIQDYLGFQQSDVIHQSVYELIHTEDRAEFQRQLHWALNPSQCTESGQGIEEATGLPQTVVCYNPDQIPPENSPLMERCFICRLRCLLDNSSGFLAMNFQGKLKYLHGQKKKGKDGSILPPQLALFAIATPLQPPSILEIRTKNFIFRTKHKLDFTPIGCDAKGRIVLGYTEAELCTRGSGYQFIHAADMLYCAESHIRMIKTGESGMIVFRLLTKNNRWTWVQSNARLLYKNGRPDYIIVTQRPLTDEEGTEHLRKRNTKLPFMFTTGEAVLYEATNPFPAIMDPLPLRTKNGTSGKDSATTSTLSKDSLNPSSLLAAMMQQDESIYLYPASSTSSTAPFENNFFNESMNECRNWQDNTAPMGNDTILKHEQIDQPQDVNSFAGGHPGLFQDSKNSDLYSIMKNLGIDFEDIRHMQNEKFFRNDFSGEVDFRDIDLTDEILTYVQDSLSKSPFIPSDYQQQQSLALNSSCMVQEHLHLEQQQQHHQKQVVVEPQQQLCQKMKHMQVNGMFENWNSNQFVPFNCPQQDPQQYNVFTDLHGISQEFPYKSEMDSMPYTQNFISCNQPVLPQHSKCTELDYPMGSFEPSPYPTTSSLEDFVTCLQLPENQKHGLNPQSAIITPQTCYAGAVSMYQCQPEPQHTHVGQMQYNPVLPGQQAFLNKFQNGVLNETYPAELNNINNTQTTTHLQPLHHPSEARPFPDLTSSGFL
Chain of Peroxisome proliferator-activated receptor gamma (Homo sapiens) (P37231 whole entry, looked up): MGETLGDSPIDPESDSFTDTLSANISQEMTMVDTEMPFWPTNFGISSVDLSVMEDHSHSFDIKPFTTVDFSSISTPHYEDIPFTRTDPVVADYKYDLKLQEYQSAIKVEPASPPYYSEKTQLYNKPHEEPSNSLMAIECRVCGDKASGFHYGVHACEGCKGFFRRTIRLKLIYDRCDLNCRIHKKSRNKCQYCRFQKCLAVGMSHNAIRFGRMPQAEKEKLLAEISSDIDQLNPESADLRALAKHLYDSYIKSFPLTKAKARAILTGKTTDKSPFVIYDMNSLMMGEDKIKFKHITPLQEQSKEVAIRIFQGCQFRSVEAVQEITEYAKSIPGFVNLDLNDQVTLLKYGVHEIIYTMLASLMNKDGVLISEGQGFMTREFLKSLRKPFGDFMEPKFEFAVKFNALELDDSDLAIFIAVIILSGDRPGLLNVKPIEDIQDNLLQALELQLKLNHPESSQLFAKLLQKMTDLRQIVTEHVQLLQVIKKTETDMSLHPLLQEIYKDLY
Chain of Vitamin D3 receptor (Homo sapiens) (P11473 whole entry, looked up): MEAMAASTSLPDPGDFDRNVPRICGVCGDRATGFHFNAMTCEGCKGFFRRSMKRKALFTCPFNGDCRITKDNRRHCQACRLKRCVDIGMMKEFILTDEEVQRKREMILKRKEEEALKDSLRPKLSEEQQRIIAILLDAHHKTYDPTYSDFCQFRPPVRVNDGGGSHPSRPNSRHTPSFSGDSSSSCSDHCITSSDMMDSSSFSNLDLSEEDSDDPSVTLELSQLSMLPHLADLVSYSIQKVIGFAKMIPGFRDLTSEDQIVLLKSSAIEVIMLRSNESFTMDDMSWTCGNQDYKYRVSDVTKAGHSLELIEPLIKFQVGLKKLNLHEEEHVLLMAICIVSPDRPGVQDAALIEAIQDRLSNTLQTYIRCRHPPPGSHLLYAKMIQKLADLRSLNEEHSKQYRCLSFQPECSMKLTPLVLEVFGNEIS
Chain of Peroxisome proliferator-activated receptor delta (Homo sapiens) (Q03181 whole entry, looked up): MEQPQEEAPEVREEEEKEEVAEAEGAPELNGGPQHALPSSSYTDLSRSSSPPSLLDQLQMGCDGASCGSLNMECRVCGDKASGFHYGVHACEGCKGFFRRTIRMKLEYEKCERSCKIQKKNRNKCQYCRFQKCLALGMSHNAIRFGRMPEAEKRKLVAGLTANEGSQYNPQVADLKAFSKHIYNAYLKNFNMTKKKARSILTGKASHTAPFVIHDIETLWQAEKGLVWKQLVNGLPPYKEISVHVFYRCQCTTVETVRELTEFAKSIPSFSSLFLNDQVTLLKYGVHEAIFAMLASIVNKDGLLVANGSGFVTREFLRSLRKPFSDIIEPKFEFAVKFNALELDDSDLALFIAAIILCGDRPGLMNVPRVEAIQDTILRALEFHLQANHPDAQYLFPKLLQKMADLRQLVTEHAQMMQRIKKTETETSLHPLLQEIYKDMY
Chain of Bile acid receptor (Homo sapiens) (Q96RI1 whole entry, looked up): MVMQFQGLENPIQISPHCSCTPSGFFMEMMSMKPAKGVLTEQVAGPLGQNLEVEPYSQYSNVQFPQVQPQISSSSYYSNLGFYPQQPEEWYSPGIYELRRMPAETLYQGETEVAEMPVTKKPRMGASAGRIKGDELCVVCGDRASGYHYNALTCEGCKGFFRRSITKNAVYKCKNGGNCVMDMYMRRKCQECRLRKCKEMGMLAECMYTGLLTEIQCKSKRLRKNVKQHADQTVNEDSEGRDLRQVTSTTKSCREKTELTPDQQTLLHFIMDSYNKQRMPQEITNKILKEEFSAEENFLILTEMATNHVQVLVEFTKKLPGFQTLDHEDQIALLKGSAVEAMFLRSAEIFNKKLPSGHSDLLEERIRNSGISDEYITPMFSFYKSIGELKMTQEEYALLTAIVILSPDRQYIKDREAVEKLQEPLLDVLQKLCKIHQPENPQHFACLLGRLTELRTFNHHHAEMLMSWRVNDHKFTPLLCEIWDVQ

c1ccc(CC2=NCCN2)cc1
inactive: Potency [1] | Potency [2] | Potency [3] | outcome [4] | Potency [5] | Potency [6] | outcome [7] | outcome [8] | Potency [9] | outcome [10] | Potency [11]

CN(C)CCCNCCCN(C)C
inactive: Potency [1] | Potency [2] | Potency [3] | outcome [4] | Potency [5] | Potency [12] | Potency [6] | outcome [7] | outcome [8] | Potency [9] | Potency [13] | Potency [14] | Potency [11] | outcome [15] | outcome [16]

CC(C)(O)C#CC(C)(C)O
inactive: Potency [1] | Potency [2] | Potency [3] | outcome [4] | outcome [17] | Potency [12] | Potency [6] | outcome [7] | outcome [8] | Potency [9] | outcome [18] | Potency [13] | Potency [19] | Potency [11]

CCSC(=O)N(CC(C)C)CC(C)C
inactive: Potency [1] | Potency [2] | Potency [3] | outcome [4] | outcome [17] | Potency [12] | Potency [6] | outcome [7] | outcome [8] | Potency [9] | outcome [18] | Potency [13] | Potency [19] | Potency [14] | Potency [11] | outcome [15] | outcome [16]

C[C@](N)(Cc1ccc(O)cc1)C(=O)O
inactive: Potency [1] | Potency [2] | Potency [3] | outcome [4] | activity change, negative = cytotoxicity [17] 4.13% [at 5.95 µM] | activation [12] 6.12% [at 8.36 µM] | viability change, negative = cytotoxic [6] -15% [at 8.36 µM] | activity change, negative = cytotoxicity [7] 1.38% [at 5.95 µM] | activation [8] 0.673% [at 5.95 µM] | activity change, negative = cytotoxicity [9] 3.74% [at 5.95 µM] | viability change, negative = cytotoxic [13] 17.6% [at 6.26 µM] | activity change, negative = inhibition [20] 3.49% [at 5.95 µM] | viability change, negative = cytotoxic [14] 17.1% [at 5.95 µM] | activation [10] 1.44% [at 5.95 µM] | activity change, negative = cytotoxicity [11] -5.83% [at 5.95 µM]

CCCCCCCCCCCCN(CCCCCCCCCCCC)CCCCCCCCCCCC
inactive: Potency [1] | Potency [2] | Potency [3] | outcome [4] | Potency [5] | Potency [12] | Potency [6] | outcome [7] | outcome [8] | Potency [9] | outcome [18] | Potency [13] | Potency [19] | Potency [14] | Potency [11] | outcome [15] | outcome [16]

FC(F)OC(Cl)C(F)(F)F (stereo unspecified)
inactive: Potency [1] | Potency [2] | Potency [3] | outcome [4] | Potency [5] | Potency [6] | outcome [7] | outcome [8] | Potency [9] | outcome [18] | Potency [19] | outcome [20] | Potency [14] | outcome [10]

COc1ccc2c(c1)c(CC(=O)OCC(=O)O)c(C)n2C(=O)c1ccc(Cl)cc1
inactive: Potency [1] | Potency [2] | Potency [3] | outcome [4] | outcome [17] | Potency [12] | Potency [6] | outcome [7] | outcome [8] | Potency [9] | Potency [14] | Potency [11] | outcome [15]

CCc1nccnc1CC
inactive: Potency [1] | Potency [2] | Potency [3] | outcome [4] | Potency [5] | Potency [6] | outcome [7] | outcome [8] | Potency [9] | outcome [18] | Potency [13] | Potency [19] | Potency [14] | outcome [15] | outcome [16]
